D1 ag: human D1 receptor agonism | P21728 | activation, % at 2 µM | hit rate 1% among 360,000 | HEK293 T-REx D1 cells, calcium flux, agonist mode; further: 0% is about no effect
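Inducible HEK293 T-REx D1 cells, force-coupled to calcium signalling, were plated at 4000 cells/well with tetracycline and held overnight at 30 C. After no-wash calcium dye loading, compound-evoked calcium rise over 180 s flagged agonists.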
D1 PAM: potentiators of human D1 dopamine receptor. potentiation, % at 10 µM. HEK293 TREx D1 cells, calcium flux, dopamine EC20 potentiation. hit rate 0.036% among 360,000; in the data active means potentiation above about 30%; further: 0% is about no effect
D1 antag: antagonists of human D1 dopamine receptor. HEK293 TREx D1 cells, calcium flux, dopamine EC80; stronger effect = lower value. hit rate 3.2% among 360,000. activity change, negative = inhibition, % at 10 µM. P21728; in the data active means activity change below about -30%; further: on the % scale 0 is the no-effect control and ±100 the full control effect
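Allosteric or orthosteric antagonism assessed as attenuation of the calcium response to EC80 dopamine, added 180 s after compound, in induced HEK293 Trex D1 cells loaded with no-wash calcium dye.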
TRHR agonist: TRH receptor (human) agonism; activation, % at 2 µM; TRHR cells, calcium flux fluo-8, FDSS agonist mode; AID 493084; hit rate 0.18% among 360,000; further: 0% is about no effect
Target sequence (P34981 whole entry, looked up): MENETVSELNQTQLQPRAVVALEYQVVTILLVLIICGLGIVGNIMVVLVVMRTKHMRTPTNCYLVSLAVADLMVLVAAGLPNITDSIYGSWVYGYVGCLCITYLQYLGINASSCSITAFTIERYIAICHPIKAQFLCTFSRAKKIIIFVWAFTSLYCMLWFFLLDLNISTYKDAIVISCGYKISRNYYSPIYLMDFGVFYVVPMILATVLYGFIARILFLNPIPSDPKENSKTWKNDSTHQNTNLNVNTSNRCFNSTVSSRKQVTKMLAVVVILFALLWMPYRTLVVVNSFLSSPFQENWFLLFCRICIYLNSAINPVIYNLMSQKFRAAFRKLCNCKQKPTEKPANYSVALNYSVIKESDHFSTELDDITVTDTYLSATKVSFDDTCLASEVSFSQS
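TRHR-expressing cells, plated overnight in medium with 10% serum, were loaded with fluo-8 calcium dye at room temperature. After a 10 s baseline, library compound was pin-added and calcium release was recorded kinetically (ex 480/em 530) as agonist response.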
TRHR PAM: allosteric enhancers of human TRH receptor. P34981. TRHR cells, fluo-8 calcium fluorescence, EC20 TRH enhancement. enhancement, % at 2 µM. hit rate 0.66% among 360,000. AID 493056; in the data active means enhancement above about 30%; further: 0% is about no effect
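Enhancer read-out: after compound pinning and an initial kinetic agonist-mode read, an EC20 of TRH (10 nM final) was injected and fluo-8 calcium signal (Ex 480/Em 530) followed at 1 s/cycle for 100 cycles in TRHR-expressing cells.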
Glioma ERSR ind: induces the endoplasmic reticulum stress response in human glioma cells. Potency, µM, for the others: top-dose activation, actives largely listed as activators. hit rate 0.02% among 420,000. U87-MG GRP78 promoter luciferase reporter, 16 h. AID 602332; active means well fitted activation curve with a large enough effect; further: potency means the concentration at half of the fitted maximal effect; series mostly up to about 76 µM; % of control where 0% means no effect; nearly all actives have a fitted effect of over 35% in size
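Stably transfected U87-MG human glioma cells carrying a GRP78-based luminescent sensor were seeded at 1000 cells/well, pin-dosed with compounds and incubated 16 h. Luciferase reagent was then added, and end-point luminescence was read after 10 min at room temperature.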
* = called active by the depositor. The list is not random: actives were taken first. Their share in the collection is about 4%. Unless noted, no stated cut-off is given here; in the data, active means activation above about 30%; inactive means the rest.

How did CC(C)c1ccc(NC(=O)c2cc3c(=O)[nH]c4ccccc4c3n2C)cc1 do in these assays?
D1 ag: 1; D1 PAM: 4; D1 antag: 10; TRHR agonist: 0; TRHR PAM: 7; Glioma ERSR ind: -4%

What do the screens show for `CCc1noc(N)c1C(=O)Nc1ccc(F)c(Cl)c1`?
D1 ag: 1; D1 PAM: -3; D1 antag: -36*; TRHR agonist: -1; TRHR PAM: -6; Glioma ERSR ind: 3%

How did Cc1cccc(-c2nc(S(=O)(=O)c3ccc(F)cc3)c(N3CCN(c4ccccc4)CC3)o2)c1 do in these assays?
D1 ag: 4; D1 PAM: -2; D1 antag: 0; TRHR agonist: 1; TRHR PAM: -1; Glioma ERSR ind: -3%

Results for CCC(C)NC(=O)c1ccc(N2CC3CC(C2)c2cccc(=O)n2C3)c(NC(=O)c2c(F)cccc2F)c1 (stereo not given) ?
Glioma ERSR ind: -4%

How did CCC(=O)N(CC)c1nc(-c2ccc(OC)cc2)cs1 do in these assays?
D1 ag: 113*; D1 PAM: -1; D1 antag: -47*; TRHR agonist: 0; TRHR PAM: -5; Glioma ERSR ind: 6%

Results for CCCCn1c(O)c(/C=C2\C=NN=C2c2ccccc2)sc1=S ?
D1 ag: 3; D1 PAM: 0; D1 antag: 0; TRHR agonist: 2; TRHR PAM: 3; Glioma ERSR ind: -12%

How did CCc1ccc(N2CCN(CCNC(=O)Nc3ccc(OC)cc3)CC2)cc1 do in these assays?
D1 ag: 2; D1 PAM: 16; D1 antag: 3; TRHR agonist: 0; TRHR PAM: 5; Glioma ERSR ind: -2%

Results for CCCn1c(=O)c2c(nc3n2CCS3)n(C)c1=O ?
D1 ag: 4; D1 PAM: 4; D1 antag: 5; TRHR agonist: 0; TRHR PAM: -4; Glioma ERSR ind: 1%

What do the screens show for `CN(c1cccc(NC(=O)c2ccc(Cl)c(S(=O)(=O)Nc3ccccc3)c2)c1)S(C)(=O)=O`?
D1 ag: 5; D1 PAM: 4; D1 antag: -42*; TRHR agonist: -1; TRHR PAM: -3; Glioma ERSR ind: 5%

How did COc1ccc(C(=O)Nc2n[nH]c(-c3ccncc3)n2)cc1 do in these assays?
D1 ag: 4; D1 PAM: -3; D1 antag: -47*; TRHR agonist: 0; TRHR PAM: 1; Glioma ERSR ind: -2%

Results for CCCCNC(=O)CCCCC(=O)N/N=C/c1cccc(Cl)c1 ?
D1 ag: 1; D1 PAM: -3; D1 antag: -29; TRHR agonist: -3; TRHR PAM: 31*; Glioma ERSR ind: -5%

How did CC1CCN(CCNC(=O)CCS(=O)(=O)c2ccc(Br)cc2)CC1 do in these assays?
D1 ag: 1; D1 PAM: -6; D1 antag: -43*; TRHR agonist: 0; TRHR PAM: 2; Glioma ERSR ind: -5%

How did CCCCN(CC)CCNC(=O)c1cc2c(=O)oc3ccc(C)cc3c2s1 do in these assays?
D1 ag: 5; D1 PAM: 0; D1 antag: 2; TRHR agonist: 0; TRHR PAM: -6; Glioma ERSR ind: -1%

How did O=C(CNC(=O)C1CCCCC1)Nc1ccccc1Cl do in these assays?
D1 ag: 2; D1 PAM: 16; D1 antag: -93*; TRHR agonist: -1; TRHR PAM: -2; Glioma ERSR ind: -5%

What do the screens show for `CN1CCN(c2ncc3nc(-c4ccc(Cl)cc4)c(=O)n(C)c3n2)CC1`?
Glioma ERSR ind: 6%

Results for O/C=c1\ccc2cccc3nc(C(F)(F)F)nc1c23 ?
D1 ag: 17; D1 PAM: -9; D1 antag: -4; TRHR agonist: 8; TRHR PAM: -5; Glioma ERSR ind: -2%

Results for Cn1c(CNC(=O)c2ccccc2)nnc1SCC(=O)Nc1nccs1 ?
D1 ag: 2; D1 PAM: -4; D1 antag: -7; TRHR agonist: 0; TRHR PAM: -1; Glioma ERSR ind: 6%

How did COc1ccc(C2N3CC4(C)CN2CC(C)(C3)C4)cc1OC (stereo not given) do in these assays?
D1 ag: 2; D1 PAM: 4; D1 antag: -36*; TRHR agonist: 0; TRHR PAM: 6; Glioma ERSR ind: -1%
